Measurements as given in PubChem BioAssay AID588342 (National Center for Advancing Translational Sciences (NCATS), 2011).
Among all 360,000 compounds or so, about 25,000 (6.9%) were called active. Roughly 9% stayed inconclusive and do not appear here. Many of the other results were omitted from the sample, so actives are more common in it than they were. Unmarked numbers belong to inactive results. Calls follow the shape of the dose curve; as a rule, active = well fitted inhibition curve with a large enough effect; inconclusive = small, poorly fitted or top-dose-only effect; inactive = flat fitted curve, though single readings scatter.

Target: Luciferin 4-monooxygenase (Photinus pyralis) (UniProt P08659)
Assay: qHTS profiling assay for firefly luciferase inhibitor/activator using purifed enzyme and Km concentrations of substrates (counterscreen for miR-21 project); also: nearly all actives have a fitted effect of over 55% in size;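 as to activity change, negative = inhibition: plate controls were vehicle for no effect and reference inhibitor for full effect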
Settings: purified FLuc, luminescence inhibition; series mostly up to 57.5 µM; activity change, negative = inhibition: at the top concentration
Text: MLPCN Grant: 1 R21 NS059478-01 (miR-21 grant) Assay Provider: NCGC NCGC Assay Overview: Firefly (Photinus pyralis) luciferase is one of the most commonly used transcriptional reporters for a number of reasons. It is considered one of the more dynamically responsive reporters -that is, responsive to changes in reporter transcription - as it requires no post-translational modifications and is enzymatically active directly after protein synthesis (Wood, 1998). Additionally, the half-life of the luciferase protein is short relative to other reporter-gene products (Wood, 1995). Whereas reporters with long half-lives potentially allow for increased signal due to accumulation of reporter-gene product, once accumulated in the cell, dynamic changes in reporter-gene expression may be difficult to detect(Fan and Wood, 2007; Almond et al., 2004). It has been shown that wild-type P. pyralis luciferase has a half-life of approximately […] hours in mammalian cells (Thompson et al., 1991). Firefly luciferase reporter-gene assays are also generally considered one of the most sensitive assay types (Wood, 1995; Wood, 1998). Although light produced in a bioluminescence reaction is of lower intensity than that produced during fluorescence emission, this is offset by little to no background light inherent to luminescent assays. Thus the luciferase reporter can be expressed at much lower levels than fluorescent proteins while still providing robust signal. # However, it was initially observed, in 1991, by Thompson et al., that compounds that resemble the substrates of firefly luciferase (FLuc) can act as competitive inhibitors of the enzyme, and that these compounds, upon interaction with luciferase in the cell, can actually stabilize the protein and increase its half-life. Accumulated intracellular FLuc protein can be measured as an increase in luminescence signal, upon addition of detection reagents (which contain high concentrations of FLuc substrates) commonly used in high-throughput screening. In cell-based reporter gene assays that use FLuc as the reporter gene to quantitate the potential influence of a given compound against the target biology, this apparent increase in luminescence can mistakenly be interpreted as identification of a compound that is active against the target of interest. This is the case for the miR-21 FLuc reporter gene assay used to identify inhibitors of the miR-21 pathway (PubChem AID 2289) - compounds of interest will inhibit miR-21 biogenesis/expression or activity, and are identified by causing an increase in luminescence, due to increased FLuc translation. However, FLuc inhibitory compounds that stabilize the FLuc protein will give an identical read-out, making it difficult to distinguish compounds that are active against the target from those active against FLuc. Previous profiling work to determine the prevalence of compounds that affect FLuc enzymatic activity (PubChem AID 411) identified that ~3% of the MLSMR library (then at ~72K) inhibited FLuc. […] Since the MLSMR had grown to ~350K compounds, and since it was expected that a significant percentage of compounds found active in the miR-21 FLuc assay would be FLuc inhibitors, the library was screened for activity against FLuc using a biochemical assay of purified FLuc and KM concentrations of FLuc substrates (D-luciferin and ATP).
NCGC Assay Protocol Summary: Reagents: 50mM Tris acetate, pH 7.5; 10mM Mg acetate; 10uM D-luciferin (Sigma #L9504); 10uM ATP; 0.01% Tween-20; 0.05% BSA; 10nM P. pyralis luciferase (Sigma #L9506) Control compounds used were two known firefly luciferase inhibitors (compounds (2) and (5) in Auld et al., 2010), and DMSO. […]

Luciferin 4-monooxygenase (Photinus pyralis), sequence (P08659 whole entry, looked up): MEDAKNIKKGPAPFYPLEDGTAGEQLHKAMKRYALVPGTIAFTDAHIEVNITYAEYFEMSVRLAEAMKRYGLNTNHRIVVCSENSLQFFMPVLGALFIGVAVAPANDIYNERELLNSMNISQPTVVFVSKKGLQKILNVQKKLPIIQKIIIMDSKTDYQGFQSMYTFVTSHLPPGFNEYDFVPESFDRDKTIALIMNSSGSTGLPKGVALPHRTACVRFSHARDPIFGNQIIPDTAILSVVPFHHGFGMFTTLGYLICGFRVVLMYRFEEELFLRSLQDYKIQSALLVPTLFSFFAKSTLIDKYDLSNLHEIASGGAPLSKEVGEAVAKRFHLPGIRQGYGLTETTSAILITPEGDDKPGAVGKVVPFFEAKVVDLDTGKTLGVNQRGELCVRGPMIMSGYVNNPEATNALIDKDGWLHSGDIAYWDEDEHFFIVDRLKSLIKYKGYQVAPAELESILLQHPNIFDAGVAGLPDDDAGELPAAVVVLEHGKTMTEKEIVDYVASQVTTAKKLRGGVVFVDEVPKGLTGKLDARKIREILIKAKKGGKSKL

SMILES	activity change, negative = inhibition [%]	Potency
COc1cc(-c2nnc(NC(=O)C3=COCCO3)o2)cc(OC)c1OC	4.13	
O=C(Nc1ccc2c(c1)OCO2)c1cc(-c2cccc(Cl)c2)on1	3.04	
COc1cc(/C=N\NC(=O)C2C(=O)NCC2c2ccccc2)cc(OC)c1O (configuration not stated)	5.59	
Cc1ccc(S(=O)(=O)n2nc(-c3ccc(Cl)cc3)nc2NCc2ccccc2)cc1	-1.94	
Cc1ccccc1NC(=O)Cn1cc(C(=O)c2cccs2)c2ccccc21	-10.7	
C=CC[n+]1c(-c2ccc(C)cc2)csc1NNC(=O)Nc1ccccc1		19 µM (active)
Cc1ccccc1NC(=O)c1cc(S(=O)(=O)Nc2cccc(C(=O)O)c2)ccc1Cl	-5.3	
Cc1nc2ccccc2c(=O)n1NC(=O)c1ccc(Cl)c([N+](=O)[O-])c1	6.72	
CCOc1ccc(NC(=O)c2cc(C)nc3ccccc23)cc1	-13.3	
O=C(CCSCc1ccccc1F)N1CCN(c2ccc(Cl)cc2)CC1	-10.8	
O=C(COc1ccc(Cl)cc1)Nc1ccc2c(c1)OCO2		19 µM (active)
N#Cc1c(-c2ccccc2)cc(-c2ccccc2)nc1SCC(=O)O	-9.04	
CCOC(=O)c1c(NC(=O)Cc2coc3ccc(CC)cc23)sc2c1CCC2	3.62	
CN1CCNC(=O)C1CC(=O)N1CC=C(c2ccc(F)cc2)CC1 (configuration not stated)	-1.89	
CC1CCc2sc(C(=O)NCC(c3ccco3)N3CCCCC3)cc2C1 (configuration not stated)	-3.5	
CC(CCCc1ccccc1)NC(=O)c1nn(-c2ccc(Cl)cc2)nc1CO (configuration not stated)	1.51	
CCOc1ccc(OCC(=O)OC(C)C(=O)NC2CCCCC2C)cc1 (configuration not stated)	-0.597	
C(=N/Nc1cc(N2CCOCC2)nc(N2CCOCC2)n1)/c1ccccc1	-3.51	
Cc1ccc(C)c(N2CCN(C(=O)Cn3nc(C)c4sc5ccccc5c4c3=O)CC2)c1	3.41	
O=C(O)C1=NN(c2c(F)c(F)cc(F)c2F)C(=O)CC1	-0.487	
COc1ccc(C(=O)COC(=O)c2ccc3ccccc3n2)cc1		21.3 µM (active)
Cc1cc(Oc2ccc(Cl)cc2)nc(SCC(=O)c2ccccc2)n1	-2.98	
CC(C)COc1ccc(C(=O)OCC(=O)NCCC2=CCCCC2)cc1	4.98	
Cc1ccc2c(Cl)c(C(=O)Nc3nn[nH]n3)sc2c1		16.9 µM (active)
CC(=O)c1c(C)[nH]c(C(=O)COc2ccc3c(C)cc(=O)oc3c2)c1C	5.31	
COc1ccc(NC(=O)c2sc(N)nc2-c2ccccc2)cc1	-6.15	

SMILES	activity change, negative = inhibition [%]	Potency
COc1ccc(NC(=O)CSc2nnc(-c3nnn(-c4ccc(F)cc4)c3C)o2)cc1	-16.8	
COc1ccc(OC(C)C(=O)NCCc2nc3ccccc3[nH]2)cc1 (configuration not stated)	-0.594	
O=C(Nc1ccccc1)c1ccc2c(c1)OCCCO2		1.2 µM (active)
Cc1ccc(C(=O)CC2(O)C(=O)N(CCc3ccccc3)c3ccc(Br)cc32)cc1 (configuration not stated)	-12.3	
O=C(Nc1cccc2cccnc12)c1cccc(Cl)c1		15.1 µM (active)
COCCN(C(=O)CSCc1ccc(C)cc1)c1c(N)n(CC(C)C)c(=O)[nH]c1=O	-1.29	
COc1cccc(Nc2ncccc2C(=O)O)c1		19 µM (active)
CCOc1ccc(CCNC(=O)c2c(C)oc3ncn(C)c(=O)c23)cc1	-15.7	
COc1ccc(CCNC(=O)c2c(C)nn(-c3ccccc3)c2Cl)cc1	0.672	
CCOc1ccc(NC(=O)CN(C)C(=O)Cn2c(=O)cnc3ccccc32)cc1OCC	3.02	
Cc1ccc(CNC(=O)COc2ccc3c(c2)CCC3)cc1	3.72	
Cc1nnc(SCC(=O)NCCOc2ccc(Cl)cc2)n1-c1ccccc1	-2.21	
COc1ccccc1CC(=O)Nc1ccc(F)cc1F	-3.36	
COc1cc(C(=O)N2CCN(C(=O)COc3cccc(C)c3)CC2)cc(OC)c1OC	3.42	
CCCn1c(C)cc(/C=C(\C#N)C(=O)OCC(=O)Nc2cc(OC)c(OC)c(OC)c2)c1C		13.5 µM (active)
COc1cc(OC)c(C(=O)OC(C)C(=O)Nc2cc(C(F)(F)F)ccc2Cl)cc1OC (configuration not stated)	-0.387	
Cc1c(NC(=O)CSc2nnc(-c3cccnc3)n2N)c(=O)n(-c2ccccc2)n1C	5.52	
Cc1ccc(NC(=O)CSc2nc3ccccc3c3nc(CCn4cncc4C)nn23)cc1F	3.74	
CC1CCCCC1NC(=O)NC(=O)COC(=O)C1=NN(c2ccccc2)C(=O)CC1 (configuration not stated)	5.26	
O=C(Cn1cnc([N+](=O)[O-])n1)NCCc1ccccc1	6.43	
O=C(Cn1cnc2c(cnn2-c2ccc(F)cc2)c1=O)NCCc1ccccc1	0.0901	
N#CCN(C(=O)COC(=O)C1CC2CCCC(C1)C2=O)c1ccccc1 (configuration not stated)	0.412	
c1ccc(-n2nc3ccccc3n2)cc1		19 µM (active)
Cc1c(NC(=O)C(C)OC(=O)c2cc3c4ccccc4n(C)c3s2)c(=O)n(-c2ccccc2)n1C (configuration not stated)	-17.6	
COc1ccc(/C=N/N(C)C2=NS(=O)(=O)c3ccccc32)cc1OC	-2.58	
Cc1ccc(/C=N/NC(=O)c2sccc2OCc2ccc(F)cc2)cc1		1.35 µM (active)
